Reference: PubChem BioAssay (Tox21)
Records with an inconclusive call do not appear. The source made the active and inactive calls. Unless noted, the call rests on the fitted dose curve; in most records, active means well fitted curve in the direction sought with a large enough effect in the repeat runs; inconclusive means weak or mixed curves; inactive means no such curve, though single readings can be large; an effect the other way counts as inactive or inconclusive.

How the values were obtained:
[1] = qHTS assay to identify small molecule agonists of the estrogen related receptor (ERR) signaling pathway from Tox21 library (AID 1224849; calls by dose curve; further: on the % scale 0 is the no-effect control and ±100 the full control effect; nearly all actives have a fitted effect of over 15% in size); conditions: ERR reporter cell line, ONE-Glo luciferase, 18 h; at 92.4 µM (top of the series) unless noted
Method in brief: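 Tox21 compounds tested for ERR agonism in an NTP reporter cell line: 18 h treatment at 37 C, then ONE-Glo luminescence.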

[2] = qHTS RealTime-Glo MT Cell Viability Assay in HepG2 cells - 24 hour (AID 1224867); further: nearly all actives have a fitted effect of over 50% in size; further: potency means the concentration at half of the fitted maximal effect
Method in brief: (§1)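 Compound treatment began 5 h after plating HepG2 cells (600/well) with NanoLuc luciferase and prosubstrate. Plates stayed at 37 C for 40 h; luminescence was captured at six time points, 0 h through 40 h.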

[3] = qHTS RealTime-Glo MT Cell Viability Assay in HEK293 cells - 32 hour (AID 1224868); further: nearly all actives have a fitted effect of over 50% in size; further: potency means the concentration at half of the fitted maximal effect
Method in brief: (§2)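 Quantitative high-throughput screen of the Tox21 10K library in HEK293: cells and RealTime-Glo reagents plated together, compound added at 5 h, luminescence monitored through 40 h at 37 C.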

[4] = A CellTox Green Cytotoxicity Assay to monitor cytotoxicity in HEK293 cells - 0 hour (AID 1224869); further: nearly all actives have a fitted effect of over 50% in size; further: potency means the concentration at half of the fitted maximal effect; on Cytotoxicity: on the % scale 0 is the no-effect control and ±100 the full control effect
Method in brief: (§3)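 Tox21 screen in HEK293: membrane-impermeant cyanine dye fluoresces on binding dead-cell DNA; compound pinned 5 h post-seeding, plates held at 37 C, signal read repeatedly through 40 h.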

[5] = qHTS RealTime-Glo MT Cell Viability Assay in HepG2 cells - 40 hour (AID 1224870); further: nearly all actives have a fitted effect of over 50% in size; further: potency means the concentration at half of the fitted maximal effect
Method in brief: (§4)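 Real-time viability: cells seeded at 600 per well together with NanoLuc and cell-permeant prosubstrate, compounds added after 5 h incubation. Luminescence tracked at 0, 8, 16, 24, 32 and 40 h of exposure.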

[6] = A CellTox Green Cytotoxicity Assay to monitor cytotoxicity in HEK293 cells - 40 hour (AID 1224871); further: nearly all actives have a fitted effect of over 45% in size; further: potency means the concentration at half of the fitted maximal effect
Method in brief: as §3

[7] = qHTS RealTime-Glo MT Cell Viability Assay in HEK293 cells - 16 hour (AID 1224872); further: nearly all actives have a fitted effect of over 50% in size; further: potency means the concentration at half of the fitted maximal effect
Method in brief: as §2

[8] = qHTS RealTime-Glo MT Cell Viability Assay in HepG2 cells - 8 hour (AID 1224873); further: on the % scale 0 is the no-effect control and ±100 the full control effect; nearly all actives have a fitted effect of over 55% in size
Method in brief: as §4

[9] = qHTS RealTime-Glo MT Cell Viability Assay in HEK293 cells - 40 hour (AID 1224874); conditions: RealTime-Glo luminescence; max response: active compounds read low; further: nearly all actives have a fitted effect of over 50% in size; further: potency means the concentration at half of the fitted maximal effect; on max response: on the % scale 0 is the no-effect control and ±100 the full control effect
Method in brief: (§5)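 HEK293 + NanoLuc + prosubstrate, 600 cells/well; 5 h, 37 C/5% CO2; compound 23 nL in DMSO by pintool; 37 C; luminescence read at 0, 8, 16, 24, 32 and 40 h time points.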

[10] = A CellTox Green Cytotoxicity Assay to monitor cytotoxicity in HEK293 cells - 24 hour (AID 1224875); further: nearly all actives have a fitted effect of over 45% in size; further: potency means the concentration at half of the fitted maximal effect; on activity change: on the % scale 0 is the no-effect control and ±100 the full control effect
Method in brief: as §3

[11] = A CellTox Green Cytotoxicity Assay to monitor cytotoxicity in HepG2 cells - 16 hour (AID 1224876); further: nearly all actives have a fitted effect of over 45% in size; further: potency means the concentration at half of the fitted maximal effect
Method in brief: (§6)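 Measurements at 0, 8, 16, 24, 32 and 40 h of treatment captured CellTox Green fluorescence in HepG2 cells that had been co-plated with reagent and preincubated 5 h at 37 C/5% CO2.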

[12] = A CellTox Green Cytotoxicity Assay to monitor cytotoxicity in HepG2 cells - 24 hour (AID 1224878); further: nearly all actives have a fitted effect of over 45% in size; further: potency means the concentration at half of the fitted maximal effect
Method in brief: as §6

[13] = A CellTox Green Cytotoxicity Assay to monitor cytotoxicity in HepG2 cells - 40 hour (AID 1224879); further: nearly all actives have a fitted effect of over 40% in size; further: potency means the concentration at half of the fitted maximal effect
Method in brief: as §6

[14] = qHTS RealTime-Glo MT Cell Viability Assay in HEK293 cells - 0 hour (AID 1224880)
Method in brief: as §5

[15] = A CellTox Green Cytotoxicity Assay to monitor cytotoxicity in HEK293 cells - 32 hour (AID 1224881); further: nearly all actives have a fitted effect of over 40% in size; further: potency means the concentration at half of the fitted maximal effect
Method in brief: as §3

[16] = A CellTox Green Cytotoxicity Assay to monitor cytotoxicity in HepG2 cells - 0 hour (AID 1224882); further: nearly all actives have a fitted effect of over 35% in size; further: potency means the concentration at half of the fitted maximal effect; on Cytotoxicity: on the % scale 0 is the no-effect control and ±100 the full control effect
Method in brief: as §6

[17] = qHTS assay to identify small molecule antagonists of the estrogen related receptor (ERR) signaling pathway from Tox21 library (AID 1224848)
Method in brief: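 ERR cell line, 2,000 cells/well. 6 h settle, then compound (DMSO) added; 18 h at 37 C; ONE-Glo luminescence after 30 min RT.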

[18] = qHTS RealTime-Glo MT Cell Viability Assay in HepG2 cells - 32 hour (AID 1224877); further: nearly all actives have a fitted effect of over 55% in size; further: potency means the concentration at half of the fitted maximal effect
Method in brief: as §1

COC(=O)[C@]1(C)CCC[C@@]2(C)[C@H]1CC=C1C=C(C(C)C)CC[C@@H]12
active: Potency [4] 24.5 µM | Potency [6] 38.9 µM | Potency [10] 38.9 µM | Potency [11] 24.5 µM | Potency [12] 24.5 µM | Potency [13] 24.5 µM | Potency [15] 38.9 µM | Potency [16] 24.5 µM
inactive: activity change, positive = activation [1] -22.1% | Potency [2] | Potency [3] | Potency [5] | Potency [7] | Potency [8] | max response [9] -2.95% | Potency [14]

CN1CCN(C2Cc3ccccc3Sc3ccc(Cl)cc32)CC1 (stereo unspecified)
inactive: Potency [4] | Potency [14] | Potency [16]
active: Potency [17] 26.6 µM | Potency [2] 23.9 µM | Potency [6] 21.3 µM | Potency [9] 23.9 µM | Potency [10] 21.3 µM | Potency [11] 26.8 µM | Potency [18] 23.9 µM | Potency [12] 23.9 µM | Potency [13] 23.9 µM | Potency [15] 21.3 µM

C[n+]1c2cc(N)ccc2cc2ccc(N)cc21 (tested in a mixture with another compound)
active: Potency [3] 5.35 µM | Potency [4] 23.9 µM | Potency [6] 23.9 µM | Potency [7] 21.3 µM | Potency [9] 4.77 µM | Potency [10] 23.9 µM | Potency [12] 21.3 µM | Potency [13] 21.3 µM | Potency [15] 23.9 µM | Potency [16] 23.9 µM
inactive: Potency [14]

CCCCCCC(C)Nc1ccc(Nc2ccccc2)cc1 (stereo unspecified)
inactive: Potency [4] | Potency [10] | Potency [11] | Potency [12] | Potency [13] | Potency [15] | Potency [16]
active: Potency [3] 24.5 µM | Potency [7] 19.5 µM | Potency [9] 21.9 µM

Clc1ccccc1CN1CCc2sccc2C1
inactive: Potency [2] | Potency [4] | Potency [6] | Potency [8] | max response [9] -22.8% | Potency [10] | Potency [11] | Potency [18] | Potency [12] | Potency [13] | Potency [14] | Potency [15]

CC(=O)OC(OC(C)=O)c1ccc([N+](=O)[O-])o1
active: Potency [3] 44.4 µM | Potency [6] 49.8 µM | Potency [7] 44.4 µM | Potency [9] 44.4 µM | Potency [13] 49.8 µM
inactive: Potency [4] | Potency [14] | Potency [16]

CC(C)N=C(N)/N=C(\N)Nc1ccc(Cl)cc1
inactive: Potency [2] | Potency [4] | Potency [6] | Potency [8] | Potency [10] | Potency [18] | Potency [14] | Potency [15] | Potency [16]
active: Potency [3] 26.8 µM | Potency [9] 26.8 µM | Potency [12] 26.8 µM | Potency [13] 26.8 µM

CC(O)C#CC(C)O (stereo unspecified)
active: Potency [6] 54.4 µM | Potency [15] 54.4 µM
inactive: Potency [4] | Potency [14] | Potency [16]

CCO[Si](CCCSSSSCCC[Si](OCC)(OCC)OCC)(OCC)OCC
inactive: Potency [2] | Potency [3] | Potency [4] | Potency [5] | Potency [7] | Potency [8] | max response [9] -16.8% | Potency [11] | Potency [12] | Potency [13] | Potency [14] | Potency [16]

COCC(=O)O[C@]1(CCN(C)CCCc2nc3ccccc3[nH]2)CCc2cc(F)ccc2[C@@H]1C(C)C
inactive: Potency [4] | Potency [14]
active: Potency [2] 13.4 µM | Potency [3] 6.74 µM | Potency [5] 10.7 µM | Potency [6] 19 µM | Potency [7] 5.35 µM | Potency [10] 21.3 µM | Potency [11] 19 µM | Potency [12] 13.4 µM | Potency [13] 10.7 µM | Potency [15] 21.3 µM

O=C(Oc1ccccc1)c1cccc(C(=O)Oc2ccccc2)c1
inactive: Potency [2] | Potency [4] | Potency [5] | Potency [6] | Potency [7] | Potency [8] | max response [9] 5.48% | Potency [18] | Potency [14]

CN(C)c1ccc(N=Nc2ccccc2C(=O)O)cc1
inactive: Potency [3] | Potency [4] | Potency [7] | max response [9] 2% | Potency [10] | Potency [11] | Potency [12] | Potency [14] | Potency [15] | Potency [16]

C=CCCCCCCC=C
inactive: Potency [2] | Potency [3] | Potency [4] | Potency [5] | Potency [6] | Potency [7] | max response [9] 0.211% | Potency [10] | Potency [11] | Potency [18] | Potency [12] | Potency [13] | Potency [14] | Potency [15] | Potency [16]
